Measured values as given in PubChem BioAssay AID1745857 (National Center for Advancing Translational Sciences (NCATS), 2022).
Among all 120,000 compounds or so, about 370 (0.31%) were called active. Entries that show only a call come without a potency. About 4% were inconclusive and are not listed. The sample holds actives, similar compounds and a random draw of the others, so the mix is not that of the screen. Values without a mark were called inactive. The call rests on the fitted dose curve.

Experiment: Primary qHTS Assay for Foot and Mouth Disease Virus Antivirals against NCGC Sytravon and CBC Compound Libraries: Renilla Luciferase Signal; further: nearly all actives have a fitted effect of over 55% in size
Conditions: FMDV replicon cells; series mostly up to 57.5 µM
Potency means the concentration at half of the fitted maximal effect.

Row | SMILES | Potency | activity change, negative = inhibition
1 | CCCN(CC(=O)Nc1cccc(C(=O)NC2CC2)c1)Cc1nnc(-c2cccs2)o1 | inactive | –
2 | CCc1cc(C(=O)N2CCN(c3ccccc3OC)CC2)no1 | inactive | –
3 | CC(CCN1CCC(C(O)(c2ccccc2)c2ccccc2)CC1)Oc1ccc([N+](=O)[O-])cc1Cl (stereo not drawn) | inactive | –
4 | Cc1ccc2c(Cn3nnc(-c4ccc(F)cc4)n3)cc(=O)oc2c1 | inactive | –
5 | Cc1nc(-c2ccc(F)cc2)sc1C(=O)N[C@H](C(=O)O)C(C)C | inactive | –
6 | COC(=O)c1cc(NC(=O)CSc2nnc(Cc3ccc(OC)cc3)n2C)ccc1Cl | inactive | –
7 | COc1ccc(NC(=O)COC(=O)c2nn(C)c(=O)c3ccccc23)cc1Cl | inactive | –
8 | O=C(Nc1cccc(-c2nc3cc(Cl)ccc3o2)c1)c1ccccc1 | inactive | –
9 | CCOC(=O)C1=C(CNCc2ccc(C)cc2)NC(=O)NC1c1ccc(Cl)cc1 (stereo not drawn) | inactive | –
10 | Cc1cc2oc(=O)cc(CN3CCN(c4ccccc4)CC3)c2cc1O | inactive | –
11 | COC(=O)CN1CCCC1c1ccsc1 (stereo not drawn) | inactive | –
12 | O=C(NCc1cccs1)C1CCN(c2nccn3nc(-c4ccccc4)cc23)CC1 | inactive | –
13 | Cc1ccc(C)c(N2CCN(C(=O)C3CCC(CNS(=O)(=O)c4cccs4)CC3)CC2)c1 (stereo not drawn) | 31.6 µM (active) | –
14 | COc1ccc(OC)c(CNC(=O)c2scnc2C)c1 | inactive | –
15 | CC(C)OCc1ccccc1CNC(=O)c1nccnc1N | inactive | –
16 | CCCn1nc(C(=O)Nc2ncc(Cc3ccc(F)cc3)s2)ccc1=O | 25.1 µM (active) | –
17 | CCc1cccc(-n2nnc(-c3nsc(NC(=O)c4ccc(C)cc4)n3)c2C)c1 | inactive | –
18 | CC(C)Cn1c(=O)c2ccccc2n2c(SCC(=O)Nc3ccc(F)cc3F)nnc12 | inactive | –
19 | CN(C)CCNC(C(=O)O)c1c[nH]c2cc(F)ccc12 (stereo not drawn) | inactive | –
20 | FC(F)(F)c1ccccc1C(c1ccccc1)N1CCCNCC1 (stereo not drawn) | inactive | –
21 | CSCCCNC(=S)NNC(N)=O | inactive | –

Row | SMILES | Potency | activity change, negative = inhibition
22 | N#Cc1ccc(-c2ccc(OCc3ccccc3C#N)cc2)cc1 | inactive | –
23 | NCCOc1ccc(C(F)(F)F)cc1 | inactive | –
24 | Cc1[nH]c2ccccc2c1C(C(=O)O)N1CCN(Cc2ccccn2)CC1 (stereo not drawn) | inactive | –
25 | CCOC(=O)c1c(S(=O)(=O)Nc2cc(Cl)c(OC)cc2OC)c(C)n(C)c1C | inactive | –
26 | Cc1cc(C(C)(C)C)cc(C)c1CCNC(=O)c1ccc(NC(=O)CC#N)cc1 | – | -11.7% [at 1.06 µM]
27 | COc1ccc(-c2c(C)c3ccc(O)c(C)c3oc2=O)cc1 | inactive | –
28 | COc1ccc2cc(CNC(=O)c3nccnc3N)ccc2c1 | 22.4 µM (active) | –
29 | Cc1ccnc(NC(=O)CCc2ncc(-c3ccc(F)cc3F)o2)c1 | inactive | –
30 | Oc1c(Cl)cc(Cl)c(Cl)c1Cc1c(O)c(Cl)cc(Cl)c1Cl | 10 µM (active) | –
31 | CC(C)(C)C(=O)NCCCC(=O)NCCc1ccccc1 | inactive | –
32 | CC(=O)Nc1ccc2oc(-c3cncc(Br)c3)nc2c1 | inactive | –
33 | Fc1ccc(Oc2ccc(CNc3ncccn3)cn2)cc1 | inactive | –
34 | CN(Cc1ccc2c(c1)OCCO2)CC(O)COc1ccccc1C(C)(C)C (stereo not drawn) | inactive | –
35 | C#CC[N+]1(C)C(C)CCCC1C (stereo not drawn) | inactive | –
36 | C=C(C)CN1CCN(CCO)CC1 | inactive | –
37 | O=C(Nc1ccccc1)C1=C(Nc2ccc(F)cc2F)c2ccccc2S1(=O)=O | inactive | –
38 | CCCNC(=O)c1ccc(NC(=O)CCc2ccccc2)cc1 | inactive | –
39 | CCCCNC(=O)c1cccc(N)c1 | inactive | –
40 | Cc1nn(Cc2ccc(F)cc2)c(C)c1NC(=O)c1cc(CC(C)C)on1 | 25.1 µM (active) | –
41 | CCc1ccc(/C=C/C(=O)c2cc3ccccc3oc2=O)cc1 | inactive | –
42 | O=C(Nc1ccc2oc(-c3cccc(Br)c3)nc2c1)c1cccs1 | inactive | –

Row | SMILES | Potency | activity change, negative = inhibition
43 | CCOc1ccc(NC(C)=O)cc1S(=O)(=O)Nc1ccccc1-c1nnc2n1CCCCC2 | inactive | –
44 | CCC(Sc1nc2ncccc2[nH]1)C(=O)Nc1ccc(C)c(Cl)c1 (stereo not drawn) | inactive | –
45 | Cc1sc2nc(SCc3ccc(Cl)cc3)n(CCCN3CCOCC3)c(=O)c2c1C | inactive | –
46 | CC(=O)Oc1ccc2c(C)c(-c3ccccc3)c(=O)oc2c1 | inactive | –
47 | COc1ccc(-n2nnc(-c3nsc(NC(=O)c4ccc(C)c(C)c4)n3)c2C)cc1Cl | inactive | –
48 | COc1cc(C(=O)Oc2c(C)cccc2C)cc(Cl)c1OC(C)C | – | -5.15% [at 1.06 µM]
49 | COC(=O)c1ccc(C2C(c3ccccc3)=C(O)C(=O)N2c2ccc(Cl)cc2)cc1 (stereo not drawn) | inactive | –
50 | COc1ccc(-c2c(C)oc3cc(OC)ccc3c2=O)cc1 | inactive | –
51 | Cc1[nH]n(-c2nc(-c3ccccc3)cs2)c(=O)c1CC(=O)Nc1cccc(Cl)c1 | inactive | –
52 | Cc1csc(/C(C#N)=C\NC2CC(C)(C)NC(C)(C)C2)n1 | inactive | –
53 | CCCCCCCCc1ccc(-c2ccc(CC)cc2)nc1 | – | -6.84% [at 1.06 µM]
54 | O=C(Cc1ccccc1Cl)N1CCN(c2ncnc3nc[nH]c23)CC1 | inactive | –
55 | CC(Sc1ccc2c(c1)OCCCO2)C(=O)O (stereo not drawn) | inactive | –
56 | CC1CCc2sc(N)c(C#N)c2C1 (stereo not drawn) | inactive | –
57 | COc1ccc(CNc2oc(-c3ccc(C)cc3)nc2C#N)cc1 | inactive | –
58 | CC(C)(C)c1ccc2c(c1)OCCOCCOCCOc1ccc(C(C)(C)C)cc1OCCOCCOCCO2 | 25.1 µM (active) | –
59 | Cc1cccc(NC(=O)CSc2ncnc3ccccc23)c1 | inactive | –
60 | Cc1ccc(CNC(=O)c2scnc2C)cn1 | inactive | –
61 | COc1cc(CNC(=O)Cc2ccc(OC)c(OC)c2)ccn1 | inactive | –
62 | CC(=O)Nc1ccc(NC(=O)COC(=O)c2oc3ccccc3c2C)cc1 | inactive | –
63 | Nc1nccnc1C(=O)NCCc1ccc(F)cc1 | inactive | –

Row | SMILES | Potency | activity change, negative = inhibition
64 | CC(C)c1ccc2oc(=O)cc(CN3CCN(Cc4ccccc4)CC3)c2c1 | inactive | –
65 | Cc1ccccc1NS(=O)(=O)c1ccc(C(=O)N(C)CC(=O)Nc2cccc3ccccc23)cc1 | inactive | –
66 | COc1ccc(Cl)cc1NC(=O)COC(=O)c1nn(C)c(=O)c2ccccc12 | inactive | –
67 | COc1ccc(OC)c(C2c3c(n[nH]c3C)Nc3[nH]c(=O)[nH]c(=O)c32)c1 (stereo not drawn) | inactive | –
68 | COc1ccc(C(=O)/C(=C/c2ccncc2)c2nc3ccccc3o2)cc1OC | 15.8 µM (active) | –
69 | Cc1ccc(S(C)(=O)=O)cc1NCc1ccccc1F | inactive | –
70 | COc1cccc(CNC(=O)N2CCN(Cc3ccc(Br)s3)CC2)c1 | inactive | –
71 | COc1cc(CNC(=O)C(C)Oc2ccccc2)ccn1 (stereo not drawn) | inactive | –
72 | Cc1cnc(NC(=O)c2nc(C)n(-c3ccc(F)cc3)n2)s1 | inactive | –
73 | COc1ccccc1N1CCN(C(CNC(=O)C(=O)NCc2ccc(C)cc2)c2cccnc2)CC1 (stereo not drawn) | 7.08 µM (active) | –
74 | Nc1nccnc1C(=O)NCc1ccnc(Oc2ccccc2)c1 | 31.6 µM (active) | –
75 | O=C(NCc1ccc2c(c1)CCN2C(=O)c1ccccc1)Nc1cc(F)ccc1F | 8.91 µM (active) | –
76 | CNC/C=C/COc1ccc(C)c(C)c1 | inactive | –
77 | CCNc1c(NS(=O)(=O)c2ccc3c(c2)oc(=O)n3C)c(=O)oc2ccccc12 | inactive | –
78 | Cc1ccccc1Nc1nc(-c2ccc([N+](=O)[O-])cc2)nc2ccccc12 | inactive | –
79 | COc1ccc(OC)c(CCNC(=O)CSCc2cnn(-c3ccccc3)c2-n2cccc2)c1 | inactive | –
80 | CCC(Nc1ccc2oc(C)nc2c1)C(=O)Nc1ccc(F)cc1 (stereo not drawn) | inactive | –
81 | CCOc1ccc(-c2noc(-c3nnn(-c4ccc(C(C)C)cc4)c3N)n2)cc1 | inactive | –
82 | CCOc1ccc(NC(=O)CCc2ncc(-c3ccccc3F)o2)cc1 | inactive | –
83 | O=C(COc1ccc2c(c1)CCC2)OCC(=O)c1ccc2c(c1)OCCO2 | inactive | –
